The results in this text go back to PubChem BioAssay (NCATS).

Values joined by “and” are separate entries in the source; they are usually repeats but may differ in a detail not shown here. Identical values can stand only once. Results filed as inconclusive are left out. Where a call stands in place of a potency, no number is given. A structure can be active in one record and inactive in another. Active and inactive are the calls of the source. Calls come from the whole dose curve; as a rule, active = well fitted inhibition curve with a large enough effect; inconclusive = small, poorly fitted or top-dose-only effect; inactive = flat fitted curve, though single readings scatter.
Potency is the fitted concentration of half-maximal effect.

The assay deals with Phospholipid hydroperoxide glutathione peroxidase GPX4 (Homo sapiens) (UniProt P36969). Nature of the assay: Primary qHTS Assay for Inhibitors of Recombinant Selenoprotein Glutathione Peroxidase 4 (GPX4) (AID 1845192). Note: nearly all actives have a fitted effect of over 65% in size. The following applies: recombinant GPX4, GR-coupled NADPH fluorescence, 15 min; series mostly up to 50 µM. An excerpt: Assay Provider: Elias S.J. Arner MD PhD.
Sequence of Phospholipid hydroperoxide glutathione peroxidase GPX4 (Homo sapiens) (P36969 whole entry, looked up): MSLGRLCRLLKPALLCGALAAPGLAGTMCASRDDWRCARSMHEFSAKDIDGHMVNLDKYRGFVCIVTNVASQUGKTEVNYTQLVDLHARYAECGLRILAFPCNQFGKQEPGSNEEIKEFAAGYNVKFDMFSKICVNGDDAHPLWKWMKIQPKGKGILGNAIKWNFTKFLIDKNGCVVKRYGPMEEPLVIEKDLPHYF
Department of Medical Biochemistry and Biophysics
Karolinska Institutet, Solna, Stockholm, Sweden
Selenoprotein glutathione peroxidases (GPX), like the ubiquitously expressed GPX1 and the ferroptosis modulator GPX4, enact their antioxidant activities by reducing hydroperoxides using glutathione. […] GPX1 and GPX4 inhibitors have thus shown promise as anti-cancer agents. Existing inhibitors are often promiscuous, or modulate GPX activity only indirectly, so novel direct inhibitors identified through screening against GPX1 and GPX4 could be valuable. Here, we developed optimized glutathione reductase (GR)-coupled GPX assays for the biochemical high-throughput screen (HTS) of almost 12,000 compounds with known mechanisms of action. Initial hits were triaged using a GR counter-screen, assessed for isoform specificity using a separate GPX2 assay, and were assessed for general selenocysteine-targeting activity using a thioredoxin reductase (TXNRD1) assay. With this suite of assays, we identified novel GPX1/GPX2- and GPX4-specific inhibitors and can here present a validated pipeline for future discovery research for selenoprotein-targeting agents.
SEQUENCE No. (e.g., 1, 2, 3, etc.); […] (e.g., Cells, Incubation, Reagent, etc.); VALUE; DESCRIPTION.
1; Reagent 1; 3 uL; 333.33 nM GPx4 enzyme or no enzyme control in 1536-well, black, solid Greiner assay plate.
2; Compound; 25 nL; Kalypsis pin tool (Wako USA) equipped with a 1536-well pin head.
3; Incubation; 30 min; room temperature.
4; Reagent 2; 1 uL; 500 nM GR, 5 mM GSH, 2.5 mM NADPH solution
5; Reagent 3; 1 uL; 2.5 mM CHP in 50% EtOH.
6; Detection; Fluorescence; ViewLux microplate reader, excitation 340 nm and emission 450 nm.
7; Incubation; 15 min; room temperature.
8; Detection; Fluorescence; ViewLux microplate reader, excitation 340 nm and emission 450 nm.
NOTES (numbers refer to Sequence numbers above)
1. 3 µL of 333.33 nM GPX4 and 0.016% BSA in assay buffer (50 mM Tris-HCl, 2 mM EDTA (pH 7.5), 150 mM NaCl) was added to columns 3-48 of 1536-well plates using a BioRAPTR Flying Reagent Dispenser (Let's Go Robotics (LGR), Carlsbad, CA). A no-enzyme control (0.01% BSA in TES assay buffer) was added to columns 1-2.
2. 25 nL, library and DMSO controls were added to each well with a pin tool (Kalypsys).
3. The assay plates were incubated for 30 minutes at room temperature.
4. 1 µL of master mix (500 nM glutathione reductase (GR), 5 mM reduced glutathione (GSH), 2.5 mM NADPH in assay buffer) was added.
5. 1 µL of cumene hydroperoxide (CHP) ([2.5 mM] in 50% EtOH) was then added within 5 minutes to initiate the reaction. Final concentrations were: 200 nM GPX4, 1 mM GSH, 0.5 mM CHP, 0.5 mM NADPH, 100 nM GR, 0.01% BSA.
6. Initial fluorescence readout (t=0) at 340/450 nm was measured using a ViewLux multimodal detector (PerkinElmer, Waltham, MA).
8. Endpoint fluorescence readout (t=15) at 340/450 nm was measured 15 min after room temperature incubation.
For orientation: qHTS replaces the single test concentration by a dilution series.
As for `NS(=O)(=O)c1cc2c(cc1Cl)NC(Cc1ccccc1)NS2(=O)=O` (stereo not given), the Potency entry is “inactive”.

Regarding `CN[C@@H]1[C@@H](O)[C@@H](O[C@@H]2[C@@H](O)[C@H](O[C@H]3O[C@H](CN)[C@@H](O)[C@H](O)[C@H]3O)[C@@H](N)C[C@H]2NC(=O)C(O)CN)OC[C@]1(C)O` (stereo not given in full), the Potency result was “inactive”. In the case of `FC(F)OC(Cl)C(F)(F)F` (stereo not given), the Potency entry is “inactive”. On the same count and under the same terms, with `C[C@H](CCC(=O)O)[C@H]1CC[C@H]2[C@@H]3[C@H](O)C[C@@H]4C[C@H](O)CC[C@]4(C)[C@H]3C[C@H](O)[C@]12C` the entry was “inactive”; with `CNC(=O)[C@H](Cc1c[nH]c2ccccc12)NC(=O)[C@@H](CC(=O)NO)CC(C)C`, “inactive”; with `CNC(=O)C[C@@H](N)C(=O)N[C@@H](C(=O)N[C@@H]1C(=O)N2[C@@H]1SC(C)(C)[C@@H]2C(=O)O)c1ccc(O)cc1`, “inactive”. Turning to `O=C(OCc1ccccc1)c1ccc(O)cc1`, the Potency entry is “inactive”. Consider `CCCCC/C=C\C/C=C\C/C=C\CCCCC(=O)O`, for which the Potency was 8.91 µM (active). The same measure, in the same setting: for `Cc1cccc(C)c1NC(=O)C1CCCCN1C` (stereo not given) the value was “inactive”.

Turning to `CCCCC[C@H](O)/C=C/[C@H]1[C@H](O)CC(=O)[C@@H]1CCCCCCC(=O)O`, the Potency result is “inactive”.

With `NC(=O)OCC(O)COc1ccc(Cl)cc1` (stereo not given), the Potency entry was “inactive”. As for `O=C(NNCS(=O)(=O)O)c1ccncc1`, the Potency is 3.98 µM (active). As to `C[C@]12CCC(=O)C[C@@H]1CC[C@@H]1[C@@H]2CC[C@]2(C)C=CC[C@@H]12`, the Potency result was “inactive”. On to `NC(N)=NCC1COC2(CCCCC2)O1` (stereo not given), for which the Potency entry was “inactive”. Take `CC(CN1c2ccccc2Sc2cccnc21)N(C)C` (stereo not given): the Potency result was “inactive”.

Regarding `CC1(O)CCC(C(C)(C)O)CC1` (stereo not given), the Potency result was “inactive”. As for `c1ccc2ccccc2c1`, the Potency result was “inactive”.

Turning to `CC(C)(C)NCC(O)CSc1nc(-c2ccc(C(N)=O)s2)cs1` (stereo not given), the Potency is 12.6 µM (active). Still for that read-out and setting: for `CC1CC(OC(=O)C(O)c2ccccc2)CC(C)(C)C1` (stereo not given) the value was “inactive”. `CCC(O)c1ccccc1` (stereo not given): the Potency entry is “inactive”.

For `O=C(O)c1cc(O)c2c(c1)[C@H]([C@H]1c3cc(C(=O)O)cc(O)c3C(=O)c3c(O[C@@H]4O[C@H](CO)[C@@H](O)[C@H](O)[C@H]4O)cccc31)c1cccc(O[C@@H]3O[C@H](CO)[C@@H](O)[C@H](O)[C@H]3O)c1C2=O`, the Potency was 1.12 µM (active). Consider `N[C@@H](Cc1cc(I)c(Oc2ccc(O)c(I)c2)c(I)c1)C(=O)O`, for which the Potency result was “inactive and 14.1 µM (active)”. With `C=C(C)C1CC=C(C)CC1` (stereo not given), the Potency result was “inactive”.

`CC[C@H](CC[C@@H](C)[C@H]1CC[C@H]2[C@@H]3CC=C4C[C@@H](O)CC[C@]4(C)[C@H]3CC[C@]12C)C(C)C`: the Potency entry was “inactive”. In the case of `COc1ccc2c(c1)OC(C)(C)C(c1ccccc1)C2c1ccc(OCCN2CCCC2)cc1` (stereo not given), the Potency result was “inactive”.

With `O=C(OC[C@H]1O[C@@H](OC(=O)c2cc(O)c(O)c(OC(=O)c3cc(O)c(O)c(O)c3)c2)[C@H](OC(=O)c2cc(O)c(O)c(OC(=O)c3cc(O)c(O)c(O)c3)c2)[C@@H](OC(=O)c2cc(O)c(O)c(OC(=O)c3cc(O)c(O)c(O)c3)c2)[C@@H]1OC(=O)c1cc(O)c(O)c(OC(=O)c2cc(O)c(O)c(O)c2)c1)c1cc(O)c(O)c(OC(=O)c2cc(O)c(O)c(O)c2)c1`, the Potency is 4.47 µM (active). For the compound `C=CCOc1ccc(CC(=O)O)cc1Cl`, the Potency result is “inactive”. Still for that read-out and setting: for `CCCCC(O)c1ccccc1` (stereo not given) the value was “inactive”; for `COC(=O)[C@@H](N)CS`, 10 µM (active).

As for `NC(=O)[C@@H]1C[C@]2(NC(=O)NC2=O)c2cc(F)ccc2O1`, the Potency entry was “inactive”. Regarding `CC(C)(CO)[C@@H](O)C(=O)NCCC(=O)NCCSSCCNC(=O)CCNC(=O)[C@H](O)C(C)(C)CO`, the Potency entry was “inactive”.

In the case of `Cc1ncc(COP(=O)(O)O)c(CN)c1O`, the Potency entry was “inactive”. `COc1cc(C)c(/C=C/C(C)=C/C=C/C(C)=C/C(=O)O)c(C)c1C`: the Potency was 16.1 µM (active). With `CC(C)C[C@H](NC(=O)[C@@H](COC(C)(C)C)NC(=O)[C@H](Cc1ccc(O)cc1)NC(=O)[C@H](CO)NC(=O)[C@H](Cc1c[nH]c2ccccc12)NC(=O)[C@H](Cc1cnc[nH]1)NC(=O)[C@@H]1CCC(=O)N1)C(=O)N[C@@H](CCCN=C(N)N)C(=O)N1CCC[C@H]1C(=O)NNC(N)=O`, the Potency result is “inactive”. As for `NC(=O)[C@H]1O[C@@H](O)[C@H](O)[C@@H](O)[C@@H]1O`, the Potency entry is “inactive”. Take `CCCCCCCCCCCCCCCCCCCCCC(=O)Nc1ccn([C@@H]2O[C@H](CO)[C@@H](O)[C@@H]2O)c(=O)n1`: the Potency entry is “inactive”. As for `C=C[C@]1(C)C[C@@H](OC(=O)CSCCN(CC)CC)[C@]2(C)[C@H](C)CC[C@]3(CCC(=O)[C@H]32)[C@@H](C)[C@@H]1O`, the Potency result is “inactive”. On to `CC1=CC(=C(c2ccc(N)cc2)c2ccc(N)cc2)C=CC1=N`, for which the Potency result was “inactive”. Regarding `O=C(O)c1ccc(NC(=O)[C@H](Cc2ccc(O)cc2)NC(=O)c2ccccc2)cc1`, the Potency result was “inactive”. Consider `Cc1ncc(C[n+]2csc(CCOP(=O)(O)OP(=O)(O)O)c2C)c(N)n1`, for which the activity change, negative = inhibition is -9.41% [at 0.409 µM] (inactive).
